Bioassay records deposited in PubChem by Sanford-Burnham Center for Chemical Genomics.
A selection: hits, their analogues and other compounds. The true share with any hit is near 28%.
CYP2C9 act: human CYP2C9 activators, primary screen, biochemical, luminescence | Cytochrome P450 2C9 (Homo sapiens), P11712 | recombinant CYP2C9, luciferin-H conversion; stronger effect = higher value; factor 1 = untreated enzyme, 0 = blocked | activation factor at 5 µM | 96,000 compounds, 1.4% hits | AID 1024, 2008;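 active = activation factor of 2 or more for CYP2C9 at a 5 µM dose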;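 note: 0 = sulfaphenazole-blocked wells and 1 = vehicle-only wells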
Target sequence (P11712 whole entry, looked up): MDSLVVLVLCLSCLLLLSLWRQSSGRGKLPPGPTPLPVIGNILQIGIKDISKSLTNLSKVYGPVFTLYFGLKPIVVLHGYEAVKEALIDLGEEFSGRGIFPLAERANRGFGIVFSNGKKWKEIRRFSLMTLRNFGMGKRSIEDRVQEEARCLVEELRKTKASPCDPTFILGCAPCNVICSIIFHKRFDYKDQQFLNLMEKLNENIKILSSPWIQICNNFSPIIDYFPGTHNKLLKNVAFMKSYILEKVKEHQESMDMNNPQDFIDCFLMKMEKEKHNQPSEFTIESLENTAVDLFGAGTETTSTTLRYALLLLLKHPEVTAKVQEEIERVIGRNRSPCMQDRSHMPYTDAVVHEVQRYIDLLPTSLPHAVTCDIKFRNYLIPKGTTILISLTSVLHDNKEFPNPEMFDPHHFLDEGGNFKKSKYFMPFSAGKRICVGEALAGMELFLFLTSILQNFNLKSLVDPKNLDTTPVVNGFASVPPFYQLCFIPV
CYP2C19 act: human CYP2C19 activators, primary screen, biochemical, luminescence; Cytochrome P450 2C19 (Homo sapiens), P33261; recombinant CYP2C19, luciferin-H EGE luminescence; stronger effect = higher value; 0 = fully inhibited enzyme, 1 = untreated enzyme; activation factor at 5 µM; 96,000 tested, under 10 active;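 active = activation factor of at least 2 at 5 µM in the primary screen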;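 note: 0 = wells with 2.5 mM tranylcypromine and 1 = vehicle-only wells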
CYP2C19 inh: blockers of cytochrome P450 2C19 activity – biochemical, luminescence, ADME assay, primary screen | P33261 | CYP2C19 Supersomes, luciferin-H EGE luminescence, 30 min | inhibition, % at 5 µM | 96,000 compounds, 21% hits | AID 778, 2007;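 active = CYP2C19 inhibition above a set limit at 5 µM in the primary screen, cut at about 50% in these data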;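 note: plate controls were negative control wells for no effect and 2.5 mM tranylcypromine positive control for full effect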
Mac1 fbg enh: enhancers of CD11b/CD18 adhesion to fibrinogen, primary screen, K562 cells, luminescence; Integrin beta-2 (Homo sapiens) + Integrin alpha-M (Homo sapiens), P05107+P11215; ATPlite luminescence; activation, % at 10 µM; 93,000 compounds, 0.07% hits; AID 1499, 2009;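 active = 10 µM primary screen giving 50% or more activity, confirmed by 40% or more on retest at that dose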
CYP2C9 inhib: blockers of cytochrome P450 2C9 activity – biochemical, luminescence, ADME assay, primary screen; P11712; CYP2C9 Supersomes, luciferin-H conversion; inhibition, % at 5 µM; 96,000 compounds, 20% hits;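 active = blocking of liver enzyme CYP2C9 beyond about 50% at 5 µM, limit read from the data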
CD11b adhes inh: inhibitors of CD11b/CD18 adhesion to fibrinogen, primary screen, K562 cells, luminescence; 93,000 compounds, 0.54% hits; Integrin beta-2 (Homo sapiens) + Integrin alpha-M (Homo sapiens), P05107+P11215; AID 1497, 2009; ATPlite luminescence; Mn2+ added to activate the integrin; inhibition, % at 10 µM;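 active = primary inhibition of 50% or more at 10 µM, then 40% or more on retest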
The depositor's hits bear a star; . = no result shown.

SMILES	CYP2C9 act	CYP2C19 act	CYP2C19 inh	Mac1 fbg enh	CYP2C9 inhib	CD11b adhes inh
Cc1cccc(N2CCN(C(=O)Cn3c(=O)[nH]c4ccsc4c3=O)CC2C)c1 (centres undefined)	0.6	0.4	59*	0	37	-12
CC(C)NC(=O)c1ccccc1NC(=O)C1CCCO1 (centres undefined)	0.7	1	4	-2	26	-6
CC(C)NC(=O)CN1CCN(c2ncccn2)CC1	0.9	0.9	10	-1	8	9
Cc1ccc(C(=O)c2c(NC(=O)c3cccnc3)sc3c2CCCC3)cc1	0.8	0.8	24	0	15	-1
O=C(NCc1ccncc1)C12CC3CC(CC(C3)C1)C2	0.5	0.5	52*	-2	49	2
O=C(CCNc1ccc(F)cc1)c1cccc([N+](=O)[O-])c1	1	0.4	56*	-1	4	-4
O=C(Cn1cnc2ccccc2c1=O)N1CCN(Cc2ccccc2)CC1	1	1.1	-5	2	3	-16
COc1ccccc1CN(Cc1cc2cc(C)ccc2[nH]c1=O)Cc1nnnn1CC1CCCO1 (centres undefined)	0.4	0.8	24	-3	56*	12
O=S(=O)(NCCCN1CCN(c2ccccc2F)CC1)c1cccc2cccnc12	2.3*	0.4	55*	-1	-135	2
CC1=Nc2ccccc2N=C(NC(=O)CSc2nnnn2-c2ccccc2)C1c1ccccc1 (centres undefined)	0.1	0.2	79*	-3	95*	1
Cc1cc(C)c2cc(CN(Cc3ccco3)C(=O)NCc3ccccc3)c(=O)[nH]c2c1	0.4	0.7	28	-5	55*	2
COc1ccc2c(c1)O/C(=C\c1sccc1C)C2=O	.	.	.	2	.	18
COc1ccc(C(=O)CSc2nc3ccccc3n2CC(=O)NC(C)(C)C)cc1	0.3	0.6	40	-4	72*	4
CCOC(=O)COc1cccc2c(=O)n(CC(=O)N3CCCc4ccccc43)ccc12	1	0.9	8	4	1	-8
Cn1cnnc1SCc1ccccc1	1.2	1.1	-13	1	-22	2
COc1cccc(NC(=O)NCCCN2CCN(c3ccc(F)cc3)CC2)c1	0.8	0.9	11	31	21	-8
CC1CCC2(CC1)NC(=O)N(CC(=O)NC(=O)NC1CCCC1)C2=O (centres undefined)	0.7	0.9	8	-2	35	-4
C#CCOc1ccc(Br)cc1/C=N/O	0.3	0.4	64*	-1	66*	6
CCCCn1nnnc1NCc1cccc(OC)c1OC	0.4	0.2	85*	2	62*	-4
Cc1noc(C(=O)Nc2sc3c(c2C#N)CCC3)c1Cl	0.6	0.9	10	-5	37	58*
CCC1CCCCN1C(=O)N[C@@H](Cc1ccccc1)C(=O)O (some centres undefined)	1.1	1	-2	-1	-10	-5
Cc1cccc(OC(C)C(=O)N(Cc2cccs2)C2CCS(=O)(=O)C2)c1C (centres undefined)	0.6	0.1	95*	-2	38	-4
CCNc1nc(OCCNS(=O)(=O)c2cc(C)ccc2C)nc(N(C)C)n1	0.8	0.4	58*	1	18	-7
S=c1[nH]cc(-c2ccccc2)n1-c1ccccc1	0.2	0.2	79*	.	78*	.
CCOC(=O)C1C(=O)C=C(c2ccc(C)cc2)CC1c1ccco1 (centres undefined)	0.2	0.5	54*	.	80*	.
SMILES	CYP2C9 act	CYP2C19 act	CYP2C19 inh	Mac1 fbg enh	CYP2C9 inhib	CD11b adhes inh
COc1ccc(-n2nnnc2SCC(=O)Nc2nnc(C)s2)cc1	0.5	0.8	16	4	54*	-39
CCn1cc(C(=O)OCC(=O)N(C)C2CCS(=O)(=O)C2)c(=O)c2ccc(C)nc21 (centres undefined)	1.3	1.1	-7	-2	-28	5
Cc1cccc(OCCN2CSC(=S)N(C)C2)c1	0.1	0.2	79*	-1	88*	2
CCN1C(=O)N(C)C(N(O)C(=O)NC)C1(C)C (centres undefined)	1.1	1.1	-10	1	-10	-2
COc1cc2c(cc1OC)C(C)N(C(=O)CCN1C(=O)C3C4C=CC(C4)C3C1=O)CC2 (centres undefined)	1	1	-4	-2	-2	38
COc1ccc(OC)c(CN2CCCC(CO)C2)c1 (centres undefined)	1.1	1.1	-10	0	-8	-25
O=C(CSc1ccsc1[N+](=O)[O-])N1CCN(c2ccc(Cl)cc2)CC1	.	.	.	28	.	-17
COc1ccc(CSc2nnnn2-c2ccccc2)cc1	0.1	0	96*	8	89*	32
O=C(CN1c2cccc3cccc(c23)S1(=O)=O)NCc1ccc2c(c1)OCO2	4.1*	0.2	81*	-3	-314	4
COC(=O)c1cccc(C(=O)Nc2ccc(C)cc2Br)n1	0.5	0.8	22	-4	54*	-6
CCOC(=O)c1cnc(SCC(=O)c2ccccc2)nc1N	0.8	0.2	78*	-1	25	0
COC(=O)c1c(N)sc2c1CCN(c1ncc(C(F)(F)F)cc1Cl)C2	0.7	0.6	36	-9	29	73
O=C(O)c1nn(-c2ccccc2)ccc1=O	1	1	-2	0	1	-15
C=CCn1c(SCc2ccc(C#N)cc2)nnc1-c1cccc(Cl)c1	0.4	0	97*	.	64*	.
COc1ccc(C(=O)O/N=C(/C)c2cccs2)cc1	0.1	0.5	48	-7	91*	71*
O=C(CSc1nnc(C2CCCCC2)n1Cc1ccccc1)NCc1ccco1	0.3	0.6	43	-4	66*	2
CC1(C)NC(=O)N(CC(=O)O)C1=O	1.1	0.9	7	-1	-10	-28
Cc1cccc(N2CCN(C(=O)c3cc4c(=O)n(C)c5ccccc5c4n3C)CC2)c1C	1.1	1.1	-8	0	-14	1
CCOC(=O)c1nnn(-c2nonc2N)c1-c1ccc(OC)cc1	0.2	0	98*	-4	80*	-36
Cn1cccc1C(=S)N=P(C1CCCCC1)(N1CCOCC1)N1CCOCC1	1.1	0.9	12	-6	-11	-2
